“And” between values parts separate entries of the source, which are not always exact repeats. Equal values may be shown once. Among all 52,000 compounds or so, about 4,300 (8.3%) were called active. No stated cut-off is given here; in the data, active means survival mostly below about 52% (no sharp cut-off); inactive means mostly above about 56%. This excerpt belongs to a sample that is enriched for actives. Some structures have more than one record in an assay (separate samples or runs), and their calls can disagree.
Each compound was assayed on DeltatarO mutant (assay: S. aureus survival, RN4220 and DeltatarO strains – OD600, teichoic acid synthesis inhibitors, primary screen (AID 463173)). Details: S. aureus RN4220 wild type/DeltatarO growth, OD600, 18 h, stronger effect = lower value, screened at 18.75 µg/mL (by protocol).

Compound | survival
COc1cc(C(=O)Nc2cc(C)ccc2OCc2cc(=O)n3cc(C)sc3n2)cc(OC)c1OC | 89% (inactive)
CCc1ccc(CNC(=O)CSc2c3c(nc4ccc(Cl)cc24)CCCC3)cc1 | 63% (inactive)
Cc1ccc(CNC(=O)CSc2nc3ccsc3c(=O)n2-c2ccc(C(=O)O)cc2)cc1 | 95% (inactive)
CCC(=O)N1CCc2cc(Br)cc(S(=O)(=O)N3CCC(C(=O)NC(C)(C)C)CC3)c21 | 84% (inactive)
COc1ccc(Cl)cc1NCc1nnc2n1CCCCC2 | 8% (active)
CC1=C(c2ccc(C)cc2)S(=O)(=O)NC1=NCc1cccc(F)c1 | 92% (inactive)
COc1cc2c(-c3ccccc3O)nc3c(c(C)nn3-c3ccccc3)c2cc1OC | 68% (inactive)
CCn1c(C(=O)N2CCC(C(=O)NCCc3ccc(C)cc3)CC2)cc2sccc21 | 58% (inactive)
CCOC(=O)c1[nH]c(C)c(CCC(=O)NC(C)c2ccccc2)c1C (stereo not drawn) | 83% (inactive)
COc1c(Cl)cc(Cl)cc1CNCCSc1nnnn1C | 74% (inactive)
CCOc1ccc(CCNC(=O)c2ccc3c(c2)nc2n3CCOC2)cc1OCC | 79% (inactive)
Cc1cccc(N2CCN(C(=O)c3ccc4c(Cl)c5c(nc4c3)CCCC5)CC2)c1C | 93% (inactive)
CCOc1ccc(NC(=O)c2ccc3[nH]c(C)cc(=O)c3c2)cc1 | 79% (inactive)
CCc1ccc(N(CC(=O)NCC2CCCO2)S(C)(=O)=O)cc1 (stereo not drawn) | 66% (active)
COc1ccccc1C(=O)Nc1ccc(C(=O)OCc2cc(=O)n3nc(C4CC4)sc3n2)cc1 | 72% (inactive)
CN(CCCNC(=O)c1cc2c(=O)n(C)c3ccccc3c2s1)Cc1ccccc1 | 94% (inactive)
COc1ccc(-c2nc3n(n2)C(c2ccccc2F)C(C(=O)Nc2cccnc2)=C(C)N3)cc1OC (stereo not drawn) | 81% (inactive)
CCN1CCOC(=O)C1CC(=O)Nc1cc(Cl)ccc1OC (stereo not drawn) | 50% (inactive)
COc1cc2[nH]c(=O)c(C(=O)NC3CCCC3)c(O)c2cc1OC | 98% (inactive)
COc1ccc(C(=O)Nc2nc3nc(C)c(Cl)c(=O)n3[nH]2)cc1 | 100% (inactive)
COc1ccc(C2CC(=O)N(Cc3cccc(F)c3)c3ccccc3S2)cc1 (stereo not drawn) | 47% (active)
Cc1ccc(CNC(=O)CCCCn2c(=O)c3ccccc3n(Cc3ccc(C)cc3)c2=O)cc1 | 67% (inactive)

Compound | survival
Cc1cccc(C(=O)Nc2sc3c(c2C(=O)Nc2ccccc2)CCC3)c1 | 66% (inactive)
Cc1cccc(-n2c(-c3ccco3)nc3c(cnn3-c3ccc(F)cc3)c2=O)c1 | 81% (inactive)
CCOc1ccc(C(=O)NC2CCN(C(=O)NCc3ccccc3)CC2)cc1 | 84% (inactive)
COc1ccc(CNC(=O)C(C)n2ccc3cc(S(=O)(=O)N4CCCC4)ccc32)cc1OC (stereo not drawn) | 85% (inactive)
COCCCNC(=O)c1ccc(-n2c(-c3ccccc3)cc3c2CCCCC3)cc1 | 39% (active)
CC(C)Sc1ncc(Cl)c(C(=O)Nc2nnc(C(C)C)s2)n1 | 69% (inactive)
O=S(=O)(c1ccc(F)cc1)N1CCCCC1 | 86% (inactive)
COc1ccc(CCNc2nc3cc(OC)c(OC)cc3c3nc(-c4ccccc4)nn23)cc1OC | 93% (inactive)
Cc1c(NC(=O)c2cc(=O)c3cc(Cl)ccc3o2)c(=O)n(-c2ccccc2)n1C | 43% (active)
CCOc1ccc(-n2c(=O)c3c(C)c(C(=O)N(C)C)sc3n(CC(=O)Nc3c(C)cc(C)cc3C)c2=O)cc1 | 72% (inactive)
CCN1CCC(N(Cc2cccc(OC)c2)C(=O)Nc2cccc(C)c2C)CC1 | 20% (active)
CCCCN(CC)Cc1ccc(CNS(=O)(=O)c2cc3c(cc2Cl)NC(=O)CO3)o1 | 0% (active)
O=C(Nc1ccc(Cl)cc1Cl)c1cc(S(=O)(=O)NCc2ccc3c(c2)OCO3)ccc1F | 94% (inactive)
Cc1cc(NC(=O)c2ccc(-c3ccc(Cl)cc3)o2)cc(-c2nc3ncccc3o2)c1O | 88% (inactive)
COc1ccccc1-c1cc2nc(C)c(CCC(=O)NCCc3cccc(C)c3)c(C)n2n1 | 55% (inactive)
COc1cc(CCNC(=O)c2ccc3c(c2)c(C)c(C)n3Cc2cccc(C)c2)cc(OC)c1OC | 80% (inactive)
CCOC(=O)c1c(SCC(=O)Nc2nc3ccc(C)cc3s2)nc(=O)[nH]c1C | 70% (inactive)
COc1ccc(C)cc1-n1nnc(C(=O)Nc2cccc(SC)c2)c1C | 86% (inactive)
COc1cccc(C2=NS(=O)(=O)N(C)C(C(=O)Nc3cccc(O)c3)=C2)c1 | 70% (inactive)
N#Cc1ccccc1CSc1nnc(-c2ccc(Br)cc2)o1 | 92% (inactive)
CC1(C)CC(=O)c2cc(C(=O)Nc3ccc(Br)cc3)c(=O)[nH]c2C1 | 70% (inactive)
Cn1c(=O)n(Cc2ccccc2Cl)c(=O)c2c1nc1n2CCN1c1ccccc1 | 73% (inactive)

Compound | survival
CCOC(=O)c1c(NC(=O)/C=C/c2ccc(OCC)c(OC)c2)sc2c1CCC2 | 56% (inactive)
CN(C)CCCNc1cc(N2CCN(C3CCCCC3)CC2)c2noc3c2c1C(=O)c1ccccc1-3 | 51% (inactive)
Cc1cccc(NS(=O)(=O)c2nnc(NC(=O)c3cccc(C)c3)s2)c1 | 61% (inactive)
Cc1cc(C)cc(NS(=O)(=O)c2ccc3[nH]cc(C(=O)N(C)Cc4ccccc4)c(=O)c3c2)c1 | 102% (inactive)
Cc1ccc(C(=O)CSc2nc(C)cc(C)c2C(=O)Nc2cccc(C)c2)cc1 | 43% (inactive)
CCN1c2ccccc2-c2nc(SCC(=O)NCc3ccc(Cl)cc3)ncc2S1(=O)=O | 46% (active)
Cc1ccc(NC(=O)CSc2nc(-c3cccs3)cc(C(F)(F)F)n2)cc1C | 155% (inactive)
Nc1ccc2c(c1)OC1(CCCCC1)O2 | 55% (active)
COc1ccc(-c2cc(C(F)(F)F)nc(SCC(=O)N3CCCCC3)n2)cc1 | 74% (inactive)
Nc1nc(=S)[nH]c2c1C1(CCCC1)Cc1ccccc1-2 | 99% (inactive)
COc1ccc(CNC(=O)c2cccc(-n3cnc4cccnc43)c2C)cc1 | 90% (inactive)
Cc1ccc2[nH]c(=O)cc(C(=O)O)c2c1 | 99% (inactive)
O=C(Nc1ccc(OC(F)(F)F)cc1)C(Cc1ccccc1)NS(=O)(=O)c1cccc2nsnc12 (stereo not drawn) | 49% (active)
COc1ccc(N2CCN(CC(O)COc3ccc(C(C)C)c(C)c3)CC2)cc1 (stereo not drawn) | 66% (inactive)
CC(=O)N1CCc2cc(CNS(=O)(=O)c3ccc(Cl)s3)ccc21 | 70% (inactive)
COC(=O)CNC(=O)Nc1cc(C(=O)NCc2ccc(C)cc2)ccc1N1CCCC1 | 76% (inactive)
CCOC(=O)N1CCN(C(=O)c2cnn3c(C(F)(F)F)cc(-c4cccc(OC)c4)nc23)CC1 | 68% (inactive)
COc1cccc(CNCc2cccn2-c2nnc(N3CCN(c4ccccc4)CC3)s2)c1 | 79% (inactive)
CCCSc1nnc2n(-c3cccc(C)c3)c(=O)c3c4c(sc3n12)CCCC4 | 5% (active)
CCOC(=O)CNC(=O)CC(c1cc(OC)c(OC)c(OC)c1)N1Cc2ccccc2C1=O (stereo not drawn) | 47% (active)
Cc1cc(OCCn2cc(C(=O)c3ccco3)c3ccccc32)ccc1Cl | 53% (inactive)
Cc1ccc(OCC(=O)NCC2(N(C)C)CCCCC2)cc1C | 83% (inactive)

Compound | survival
COc1ccc(CCNC(=O)c2cc3c(=O)n4ccccc4nc3n2C)cc1 | 61% (inactive)
Cc1ccc(CN2CCCn3nc(C(=O)NCc4ccc(N(C)C)cc4)cc3C2=O)cc1 | 80% (inactive)
Cc1cccc(C(=O)Nc2nc(-c3nnn(-c4cc(C)ccc4C)c3C)ns2)c1 | 94% (inactive)
Cn1cc(S(=O)(=O)c2cccc(Cl)c2)c(=O)c2cc(F)c(N3CCN(c4ccc(F)cc4)CC3)cc21 | 70% (inactive)
O=C(Cn1cc(C(=O)c2ccco2)c2ccccc21)Nc1ccccc1 | 41% (active) and 47% (inactive)
CCC(=O)Nc1ccc(NC(=O)c2ccc(F)cc2)nc1 | 85% (inactive)
Cc1cccc(N2CCN(S(=O)(=O)c3ccc4c(c3)CCCN4C(=O)C3CCC3)CC2C)c1 (stereo not drawn) | 77% (inactive)
Cc1ccc(NC(=O)c2c(NC(=O)C(F)(F)F)sc3c2CCCCC3)cc1 | -5% (active)
Cc1nn2c(=O)cc(CN(C)c3ccccc3)nc2s1 | 135% (inactive)
O=C(NCC12CC3CC(CC(C3)C1)C2)c1cc2nc(-c3ccc(Cl)cc3)cc(C(F)(F)F)n2n1 | 31% (active)
COc1cc(C(=O)N2CCN(CCc3ccncc3)CC2)cc(OC)c1OC | 89% (inactive)
CCOC(=O)c1ccc(NC(=O)c2nsc3ccccc23)cc1 | 60% (inactive)
O=C(Nc1ccccc1C(F)(F)F)C1CCN(S(=O)(=O)c2ccccc2)CC1 | 49% (active)
O=C(CN1C(=O)COc2ccc(S(=O)(=O)N3CCOCC3)cc21)Nc1ccc(F)c(Cl)c1 | 106% (inactive)
COc1ccc(CCN2C(=O)NC(NC(=O)c3ccccc3OC)(C(F)(F)F)C2=O)cc1OC (stereo not drawn) | 77% (inactive)
CC(C)CCn1c(=O)c2cccnc2n(CC(=O)Nc2ccccc2)c1=O | 72% (inactive)
Cc1ccc(Cn2ccc(NC(=O)c3cc(-c4ccc(Cl)c(Cl)c4)on3)n2)cc1 | 45% (active)
CCc1ccccc1NC(=O)c1ccc2c(c1)N(Cc1cc(C)ccc1C)C(=O)c1ccccc1S2(=O)=O | 84% (inactive)
CCOc1ccc(CNC(=O)C2CCCN(c3nn4cc(-c5ccc(F)cc5)nc4s3)C2)cc1 (stereo not drawn) | 67% (inactive)
COc1ccccc1NC(=O)N1CCN(Cc2nc3ccc(C)cc3o2)CC1 | 84% (inactive)
COc1ccc(OC)c(-c2cc(C(=O)NCCc3ccccc3)c3c(-c4ccc(C)cc4)[nH]nc3n2)c1 | 67% (inactive)
CCCCC12CN3CC(C)(CN(C1)C3c1cc(Br)ccc1O)C2=O (stereo not drawn) | 72% (inactive)
